This note sets out measurements from PubChem BioAssay (Tox21).

Results filed as inconclusive are left out. Unmarked numbers belong to inactive results. Calls of active or inactive are those of the source. Unless noted, calls come from the whole dose curve; as a rule, active = well fitted curve in the direction sought with a large enough effect in the repeat runs; inconclusive = weak or mixed curves; inactive = no such curve, though single readings can be large; an effect the other way counts as inactive or inconclusive.

Assay [1] can be described thus: qHTS assay to identify small molecule antagonists of the estrogen related receptor (ERR) signaling pathway from Tox21 library - cell viability counter screen (AID 1224834). Note: nearly all actives have a fitted effect of over 30% in size. Note: potency is the fitted concentration of half-maximal effect. The note with it: ERR reporter cells viability, CellTiter-Fluor, 17.5 h; series mostly up to 92.4 µM. In short, it runs like this: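 After 17.5 h of compound exposure at 37 C, ERR cells are incubated with CellTiter-Fluor for 30 min and fluorescence intensity serves as the viability measure.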
A general note: In qHTS, concentration-response curves come from the screen itself.

The target of assay [2] is Luciferin 4-monooxygenase (Photinus pyralis) (UniProt P08659). Kind of assay: qHTS assay to identify small molecule inhibitors of firefly luciferase (AID 1224835). Note: nearly all actives have a fitted effect of over 25% in size. Note: potency is the fitted concentration of half-maximal effect. The note with it: purified P. pyralis luciferase, luminescence inhibition; series mostly up to 115 µM. The essentials: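 Biochemical qHTS: compounds run as interplate titrations against purified firefly enzyme, with D-luciferin and ATP each at its KM concentration. Light output recorded by CCD imaging.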
Sequence of Luciferin 4-monooxygenase (Photinus pyralis) (P08659 whole entry, looked up): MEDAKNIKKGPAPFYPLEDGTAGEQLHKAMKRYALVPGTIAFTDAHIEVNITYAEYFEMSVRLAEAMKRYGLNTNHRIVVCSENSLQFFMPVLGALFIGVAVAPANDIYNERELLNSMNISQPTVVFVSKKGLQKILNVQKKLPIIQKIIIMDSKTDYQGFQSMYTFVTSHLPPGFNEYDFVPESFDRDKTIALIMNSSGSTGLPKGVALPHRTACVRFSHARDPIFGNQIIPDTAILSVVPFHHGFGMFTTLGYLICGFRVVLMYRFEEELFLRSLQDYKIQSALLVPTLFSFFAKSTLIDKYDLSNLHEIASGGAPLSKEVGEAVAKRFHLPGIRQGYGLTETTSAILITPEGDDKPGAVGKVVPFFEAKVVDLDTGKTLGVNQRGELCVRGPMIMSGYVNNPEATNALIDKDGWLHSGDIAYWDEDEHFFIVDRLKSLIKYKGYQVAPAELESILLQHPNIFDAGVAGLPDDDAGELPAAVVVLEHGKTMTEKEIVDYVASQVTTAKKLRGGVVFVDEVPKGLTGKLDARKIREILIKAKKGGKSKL

Assay [3] is described as follows: qHTS assay to identify small molecule agonists of the constitutive androstane receptor (CAR) signaling pathway - cell viability counter screen (AID 1224836). Note: nearly all actives have a fitted effect of over 45% in size. Note: potency is the fitted concentration of half-maximal effect. As to conditions: HepG2-CYP2B6-hCAR viability, CellTiter-Fluor, 23 h, PK11195 added to every well; series mostly up to 92.4 µM. The essentials: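 Multiplexed viability check: HepG2-CYP2B6-hCAR cells, 15-point compound dosing, 0.75 uM PK11195 final, 23 h at 37 C, CellTiter-Fluor fluorescence.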

Assay [4] can be described thus: qHTS assay to identify small molecule antagonists of the constitutive androstane receptor (CAR) signaling pathway - cell viability counter screen (AID 1224837). Note: nearly all actives have a fitted effect of over 45% in size. Note: potency is the fitted concentration of half-maximal effect. The note with it: HepG2-CYP2B6-hCAR viability, CellTiter-Fluor, 23 h, co-treated with 50 nM CITCO; series mostly up to 92.4 µM. In short, it runs like this:
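Counter screen run in HepG2-CYP2B6-hCAR cells: 4 hr settle, compound titration (15 concentrations) with 50 nM CITCO, 23 hr at 37 C/5% CO2, CellTiter-Fluor fluorescence.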

In assay [5] the target is Nuclear receptor subfamily 1 group I member 3 (Homo sapiens) (UniProt Q14994). Kind of assay: qHTS assay to identify small molecule antagonists of the constitutive androstane receptor (CAR) signaling pathway (AID 1224838). Note: nearly all actives have a fitted effect of over 40% in size. Note: potency is the fitted concentration of half-maximal effect. As to conditions: HepG2-CYP2B6-hCAR luciferase, CITCO-stimulated, 24 h; series mostly up to 92.4 µM. The essentials: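 Cell line: HepG2 double-stable for hCAR and CYP2B6-2.2kb reporter. Agonist: CITCO, 50 nM final. Compounds: 15 concentrations, 24 h, 37 C. Detection: ONE-Glo luminescence.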
Sequence of Nuclear receptor subfamily 1 group I member 3 (Homo sapiens) (Q14994 whole entry, looked up): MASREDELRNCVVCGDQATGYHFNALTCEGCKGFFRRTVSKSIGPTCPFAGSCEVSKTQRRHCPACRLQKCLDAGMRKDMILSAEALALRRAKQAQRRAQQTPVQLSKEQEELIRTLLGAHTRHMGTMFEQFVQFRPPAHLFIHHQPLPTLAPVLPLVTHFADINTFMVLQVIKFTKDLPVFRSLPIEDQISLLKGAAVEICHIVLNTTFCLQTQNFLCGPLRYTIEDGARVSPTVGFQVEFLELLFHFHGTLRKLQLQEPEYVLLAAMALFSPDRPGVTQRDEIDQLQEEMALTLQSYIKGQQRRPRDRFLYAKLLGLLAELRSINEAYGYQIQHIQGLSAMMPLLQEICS

A short description of assay [6]: qHTS assay to identify small molecule antagonists of the estrogen related receptor signaling pathway with the pleiotropic PPARgamma coactivator (PGC) from Tox21 10K library - cell viability counter screen (AID 1224840; active = well fitted cell-killing curve with a large enough effect in the repeat runs, not every such curve was filed as active; note: nearly all actives have a fitted effect of over 40% in size; note: potency is the fitted concentration of half-maximal effect). As to conditions: PGC/ERR reporter cells viability, CellTiter-Fluor, 17.5 h; series mostly up to 92.4 µM. The essentials: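 Following seeding of 2,000 PGC/ERR cells/well and 6 hours' incubation, test compounds were delivered in DMSO. The plates then sat 17.5 hours at 37 C before a fluorogenic live-cell protease reagent (CellTiter-Fluor) was read after 30 min.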

Assay [7] in a line: qHTS assay to identify small molecule antagonists of the estrogen related receptor signaling pathway with the pleiotropic PPARgamma coactivator (PGC) from Tox21 10K library (AID 1224841; call rule not given here; note: actives are mostly falling curves and most rising ones were filed inactive; nearly all actives have a fitted effect of over 50% in size; note: potency is the fitted concentration of half-maximal effect). As to conditions: PGC/ERR reporter cell line, ONE-Glo luciferase, 18 h; series mostly up to 92.4 µM. The essentials: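 qHTS antagonist format: PGC/ERR cells, 2k/well, compound in DMSO by pin transfer after 6 h attachment, 18 h treatment at 37 C, One-Glo luminescence read at 30 min.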

The nature of assay [8]: qHTS assay to identify small molecule agonists of the estrogen related receptor signaling pathway with the pleiotropic PPARgamma coactivator (PGC) from Tox21 10K library (AID 1224842). Note: nearly all actives have a fitted effect of over 15% in size. As to conditions: PGC/ERR reporter cell line, luciferase ONE-Glo, 18 h; series mostly up to 92.4 µM. The essentials:
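PGC/ERR reporter cell line, 2,000 cells per well, incubated 6 h at 37 C before 23 nL compound in DMSO was added. After 18 h at 37 C, One-Glo luminescence read following 30 min at room temperature.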
% is set by controls: 0 for no effect and ±100 for the full control effect.

With `c1ccc2sc(SSc3nc4ccccc4s3)nc2c1`, the viability change, negative = cytotoxic in assay [1] was 0.18% [at 19 µM]; in assay [3], 1.07% [at 19 µM]; in assay [6], 10.2% [at 19 µM]. Also, the Potency in assay [2] was 10.7 µM (active). The activity change, negative = cytotoxicity in assay [4] is 11.8% [at 19 µM]. The activity, negative = inhibition in assay [5] is 80.4% [at 19 µM].
Turning to `CCCCOCCOC(=O)c1cccnc1`, the Potency result in assay [1], in assay [2], in assay [3], in assay [4], in assay [5] and in assay [6] was “inactive” in each case.
As to `O=C(c1ccccc1)C1CCC1`, the Potency entry in assay [1], in assay [2], in assay [3], in assay [4], in assay [5] and in assay [6] was “inactive” in each case.
Take `CO[C@@H]1[C@@H](OC)[C@H](C)[C@@](O)(CC(=O)O)O[C@H]1[C@H](C)[C@H]1O[C@@]2(CC[C@@](C)([C@H]3CC[C@@](C)([C@@H]4O[C@@H]([C@H]5O[C@](C)(O)[C@H](C)C[C@@H]5C)C[C@@H]4OC4C[C@H](OC)[C@@H](OC)[C@H](C)O4)O3)O2)C[C@H](O)[C@H]1C` (stereo partly specified): the Potency in assay [1] is 0.944 µM (active); in assay [3] it was 5.31 µM (active); in assay [4], 4.73 µM (active); in assay [5], 9.44 µM (active); in assay [6] it was 0.75 µM (active). Further, the Potency result in assay [2] was “inactive”.
As for `CC(C)OC(=O)c1ccccc1C(=O)OC(C)C`, the Potency entry in assay [1], in assay [2], in assay [3], in assay [4], in assay [5] and in assay [6] was “inactive” in each case.
As for `CCCCCCOC(=O)CCCCC`, the Potency result in assay [1], in assay [2], in assay [3], in assay [4] and in assay [6] was “inactive” each time.
`CCN(CC)c1ccc(C(=C2C=CC(=[N+](CC)CC)C=C2)c2ccc(S(=O)(=O)O)cc2S(=O)(=O)[O-])cc1`: the Potency is 21.7 µM (active) in assay [1]; 8.94 µM (active) in assay [2]; 24.3 µM (active) in assay [3]; 27.3 µM (active) in assay [4]; 27.3 µM (active) in assay [6]; 8.63 µM (active) in assay [7]. Further, the Potency entry in assay [8] was “inactive”.
Regarding `CC[C@H]1OC(=O)[C@H](C)[C@@H](O[C@H]2C[C@@](C)(OC)[C@@H](O)[C@H](C)O2)[C@H](C)[C@@H](O[C@@H]2O[C@H](C)C[C@H](N(C)C)[C@H]2O)[C@](C)(O)C[C@@H](C)/C(=N\OCOCCOC)[C@H](C)[C@@H](O)[C@]1(C)O`, the Potency in assay [1] is 14.3 µM (active); in assay [3] it was 25.5 µM (active); in assay [4], 14.3 µM (active). Also, the Potency entry in assay [2], in assay [6], in assay [7] and in assay [8] was “inactive” each time.
Take `C=CC(=O)NC(C)C`: the Potency result in assay [1], in assay [2], in assay [3], in assay [4], in assay [6] and in assay [7] was “inactive” throughout. Also, the Potency entry in assay [8] is “inactive”.
In the case of `CC(C)C1CCC(C(=O)N[C@H](Cc2ccccc2)C(=O)O)CC1` (stereo partly specified), the Potency result in assay [1], in assay [2], in assay [3], in assay [4] and in assay [6] was “inactive” each time.
